Molecules are shown by their SMILES. The panel holds about 83,000 compounds, 20% with a hit somewhere; the sample as a whole holds those more often.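 Note: values are percent growth. 100 is the growth of untreated cells, values between 100 and 0 indicate rising inhibition; between -100 and 0 indicates cell death.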 A number with no mark means an inactive call. Calls of active or inactive are those of the source. The calls were made as follows: active = growth percent below 10; inactive = the rest.

For the assay, the system named is HL-60(TB) leukemia. In words: NCI-60 one-dose screen, 48 h (100 = growth as untreated, 0 = no growth, -100 = all killed). The note with it: 10 µM unless noted.
Consider `COCC(=O)Oc1cc(-c2ccc(C)cc2C)c(OC(=O)COC)c(-c2ccc(C)cc2C)c1`, for which the growth was 36.9%. Next, `Cn1cc(-c2cnn3c(N)c(Br)c([C@@H]4CCCNC4)nc23)cn1`: 21.2%; `COc1ccc(-c2cnoc2-c2cc(OC)c3c(c2)OCCO3)cc1`: -27.4% (active). Next, `Cc1nc(N)nc(N[C@@H](C)c2nc3cccc(NCc4ccc(C(=O)NO)cc4)c3c(=O)n2-c2ccccc2)n1`: 43.1%.

Consider `O=C=NC(c1ccccc1)(c1ccccc1)c1ccccc1`, for which the growth is 102%.

For the compound `C=CC(=O)Nc1cccc(-c2nc(SC)nc(NCCc3ccc(OC)c(OC)c3)c2C#N)c1`, the growth was 25.6%. To `O=C(Nc1ccccc1C(=O)N/N=C(\c1ccccc1)c1ccccn1)c1ccc(F)cc1` belongs -1.1% (active). Next, `CN1C(=O)C2(NN=C(c3cccc4ccccc34)S2)c2ccccc21` (stereo not given): 34.7%; `O=S(=O)(Nc1ccc(Br)c(Cl)c1)c1ccc(-c2cnc(C3CC3)o2)cc1`: -4.27% (active); `CS(=O)(=O)OC1CC(n2ccc(=O)[nH]c2=O)OC1COC(c1ccccc1)(c1ccccc1)c1ccccc1` (stereo not given): 97.6%. Regarding `CCCCCCCCCCCCSC1=C(Cl)C(=O)C(OC)=C(OC)C1=O`, the growth is -46.2% (active). To `C=CCCC(=O)N1C=CC(=O)[C@H](O)[C@@H]1/C=C/c1ccccc1` belongs 32.2% [100 µM]; to `O=C1c2ccccc2C(=O)c2c(NCCN=Cc3ccccc3O)cccc21`, 44%. For the compound `COc1ccc(/C(C)=C(\c2ccc(Cl)cc2)c2ccc(OCCN(C)C)cc2)cc1F`, the growth was 58.2%. Next, `CC(=O)Nc1ccc2nc3ccc(NC(C)=O)cc3[n+](-c3ccccc3)c2c1`: 4% (active); `Cc1ccc(NC(=O)c2nc(S(C)(=O)=O)oc2-c2ccc(F)cc2)cc1Nc1ccc2ncn(C)c(=O)c2c1`: 46.5%.

Consider `O=S1(=O)CCN(Cc2ccccc2)CC1`, for which the growth was 108%. To `COc1cc2c(Oc3ccc(NC(=O)C4(C(=O)Nc5ccc(F)cc5)CC4)cc3F)ccnc2cc1OCCCN1CCOCC1` belongs -21.4% (active); to `Cc1cc(Nc2cccc(F)c2)nc(NCc2ccccc2)n1`, 24.1%; to `CCCCCCCCCCCCCC1=NCC[N+]1(CCO)Cc1ccccc1` (stereo not given), -63.8% (active). To `Cc1nc2ccccc2c(/C=C/c2ccccc2)c1C(=O)/C=C/c1ccc(Cl)cc1` belongs 1.63% (active); to `Oc1cccc(CCc2ccc(Oc3cc(CCc4cccc(O)c4)cc(O)c3O)cc2)c1`, 15.3%; to `COc1ccc2sc(N(Cc3cccnc3)C(=O)c3ccc(C#N)cc3)nc2c1`, 63.4%.

For the compound `O=C(/C=C/c1ccc(F)cc1)Nc1ncc(Cc2ccc(F)cc2)s1`, the growth is -26.6% (active). Take `OC(c1ccc(Cl)cc1)(c1ccc(Cl)cc1)C(O)(c1ccc(Cl)cc1)c1ccc(Cl)cc1`: the growth was 51.2%. Next, `O=C(O)/C=C\C(=O)Nc1ccc2c(c1)Cc1cc(F)ccc1-2`: 100%.

`CCSc1nnc(Nc2ccc(C(C)C)cc2)s1`: the growth was 48.8%. To `COc1cc2nc3cc([N+](=O)[O-])ccc3c(NCCCNCCO)c2cc1OC` belongs -25.3% (active). Next, `COc1cc2nc(-c3ccc(Cl)cc3)cc(OCCCN3CCCCC3)c2cc1OC`: 29.6%; `COC(=O)c1cnc2c(c1)Oc1ccc(Cl)cc1-c1cc(C)nn1-2`: 95.9%. To `O=C(c1ccc(Cl)cc1)c1no[n+]([O-])c1C(=O)c1ccc(Cl)cc1` belongs -27.9% (active); to `CC(C)(C)c1nn(-c2ccccc2)c2c1COCN2Cc1ccc(Cl)cc1`, 43.5%.

With `O=C(CCCCC[P+](c1ccccc1)(c1ccccc1)c1ccccc1)NC(COC(=O)C(Cl)Cl)(COC(=O)C(Cl)Cl)COC(=O)C(Cl)Cl`, the growth was 95.5%. Next, `COc1cc(C(N)=O)cc(OC)c1OC`: 96.6%. To `COC(=O)c1ccc2c(c1)c1c(C)c3cnccc3c(C)c1n2C` belongs -2.92% (active). Turning to `NC(=S)N/N=C(/CCN1CCCC1)CC(C1=C(O)C2=CCCCC2OC1=O)c1ccccc1` (stereo not given), the growth was 72.9%.

Turning to `Cc1c(C(=O)O)c(=O)n(-c2ccccc2)n1C`, the growth is 109%. To `CCCCNC(=O)NS(=O)(=O)Cc1ccccc1` belongs 88.1%; to `N#Cc1ccc(C(F)(F)F)nc1N1CCC(C(=O)Nc2ccc(Cl)cc2)CC1`, 70%; to `Cc1cc(N)cc(C)c1-c1c(Br)cc(N)cc1Br`, 10.4%.
